Assay results from publication PMC7862700, “An all-to-all approach to the identification of sequence-specific readers for epigenetic DNA modifications on cytosine”.

Legend:
Experiment in all cases: DAPPL (digital affinity profiling via proximity ligation, sequencing); 10 mM Tris-HCl pH 7.5, 50 mM NaCl, 1 mM DTT, 4% glycerol, room temperature, 30 min; GST-TFs on glutathione beads, 16-mer random dsDNA library, 0.1% formaldehyde crosslink after washing; high values mean tight binding
[1] = molecular target: T1, FEV (Homo sapiens, UniProt Q99581 1-238); details: protein: recombinant; tags: N-terminal GST; dsDNA, one strand shown
T1 sequence: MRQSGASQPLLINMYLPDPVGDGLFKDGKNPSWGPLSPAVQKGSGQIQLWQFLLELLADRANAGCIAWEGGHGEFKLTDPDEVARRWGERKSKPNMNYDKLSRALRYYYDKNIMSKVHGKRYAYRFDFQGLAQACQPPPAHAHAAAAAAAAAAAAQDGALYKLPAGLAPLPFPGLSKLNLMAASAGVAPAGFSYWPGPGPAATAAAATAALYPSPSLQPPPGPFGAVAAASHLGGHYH
Procedure, shortened: (§1)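 Human transcription factors were made in yeast as GST fusions, captured on glutathione beads and barcoded with DNA. With a tag-only sample included, the pool was incubated with 200 nmole of a random double-stranded 16-mer DNA library in Tris/NaCl/DTT/glycerol buffer at room temperature for 30 min, then crosslinked with 0.1% formaldehyde after washing, ligated by proximity, amplified and sequenced. For binding signal, each hexamer's read frequency for a factor is divided by its frequency for the tag-only sample.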

[2] = molecular target: ETV5 (Homo sapiens, UniProt P41161 1-510); details: protein: recombinant; tags: N-terminal GST; dsDNA, one strand shown
Procedure, shortened: as §1

[3] = molecular target: HSF1 (Homo sapiens, UniProt Q00613 1-529); details: protein: recombinant; tags: N-terminal GST; chain copies: 3; dsDNA, one strand shown
Procedure, shortened: as §1

[4] = molecular target: T2, SPIC (Homo sapiens, UniProt Q8N5J4 1-248); details: protein: recombinant; tags: N-terminal GST; dsDNA, one strand shown
T2 sequence: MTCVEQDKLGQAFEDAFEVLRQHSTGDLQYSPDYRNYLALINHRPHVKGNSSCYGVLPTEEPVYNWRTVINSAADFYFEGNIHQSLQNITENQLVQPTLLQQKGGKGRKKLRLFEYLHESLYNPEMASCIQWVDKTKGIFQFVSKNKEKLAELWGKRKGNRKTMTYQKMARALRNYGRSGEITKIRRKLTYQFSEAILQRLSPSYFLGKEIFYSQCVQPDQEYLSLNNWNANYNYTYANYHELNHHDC
Procedure, shortened: as §1

[5] = molecular target: ELF4 (Homo sapiens, UniProt Q99607 1-663); details: protein: recombinant; tags: N-terminal GST; dsDNA, one strand shown
Procedure, shortened: as §1

[6] = molecular target: T3, ELK4 (Homo sapiens, UniProt P28324-2 1-405); details: protein: recombinant; tags: N-terminal GST; dsDNA, one strand shown
T3 sequence: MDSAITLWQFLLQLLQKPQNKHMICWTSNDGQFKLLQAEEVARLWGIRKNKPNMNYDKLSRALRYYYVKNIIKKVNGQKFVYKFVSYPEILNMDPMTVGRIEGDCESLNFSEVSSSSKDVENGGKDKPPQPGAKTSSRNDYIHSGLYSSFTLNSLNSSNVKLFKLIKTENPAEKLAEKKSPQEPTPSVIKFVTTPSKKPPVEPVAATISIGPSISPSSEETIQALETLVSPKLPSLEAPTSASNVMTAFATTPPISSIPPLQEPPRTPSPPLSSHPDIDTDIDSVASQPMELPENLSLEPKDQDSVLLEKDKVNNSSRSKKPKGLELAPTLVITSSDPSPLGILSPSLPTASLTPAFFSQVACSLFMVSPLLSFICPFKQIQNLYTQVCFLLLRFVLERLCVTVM
Procedure, shortened: as §1

[7] = molecular target: T4, ETV2 (Homo sapiens, UniProt O00321 1-342); details: protein: recombinant; tags: N-terminal GST; dsDNA, one strand shown
T4 sequence: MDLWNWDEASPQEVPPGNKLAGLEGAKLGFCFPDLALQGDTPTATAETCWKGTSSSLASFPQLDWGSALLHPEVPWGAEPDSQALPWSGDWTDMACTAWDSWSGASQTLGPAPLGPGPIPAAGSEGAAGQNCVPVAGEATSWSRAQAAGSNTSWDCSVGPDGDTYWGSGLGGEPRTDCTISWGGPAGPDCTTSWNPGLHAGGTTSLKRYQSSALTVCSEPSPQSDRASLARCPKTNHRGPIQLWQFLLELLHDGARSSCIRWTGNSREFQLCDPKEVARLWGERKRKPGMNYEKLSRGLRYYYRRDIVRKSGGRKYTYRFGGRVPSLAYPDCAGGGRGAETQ
Procedure, shortened: as §1

[8] = molecular target: T5, ELF3 (Homo sapiens, UniProt P78545 1-371); details: protein: recombinant; tags: N-terminal GST; dsDNA, one strand shown
T5 sequence: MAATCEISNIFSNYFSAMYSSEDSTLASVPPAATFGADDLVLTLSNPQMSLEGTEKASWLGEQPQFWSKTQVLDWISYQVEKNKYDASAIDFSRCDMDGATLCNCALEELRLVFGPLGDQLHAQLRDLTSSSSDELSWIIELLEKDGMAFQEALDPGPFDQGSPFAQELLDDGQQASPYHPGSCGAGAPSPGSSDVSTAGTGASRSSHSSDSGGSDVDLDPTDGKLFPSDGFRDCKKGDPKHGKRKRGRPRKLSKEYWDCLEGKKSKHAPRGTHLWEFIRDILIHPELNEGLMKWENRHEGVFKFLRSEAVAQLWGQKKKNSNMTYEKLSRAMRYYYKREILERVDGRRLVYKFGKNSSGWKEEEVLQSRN
Procedure, shortened: as §1

[9] = molecular target: CRX (Homo sapiens, UniProt O43186 1-299); details: protein: recombinant; tags: N-terminal GST; dsDNA, one strand shown
Procedure, shortened: as §1

[10] = molecular target: ETV1 (Homo sapiens, UniProt P50549 1-477); details: protein: recombinant; tags: N-terminal GST; dsDNA, one strand shown
Procedure, shortened: as §1

[11] = molecular target: T6, ERF (Homo sapiens, UniProt P50548 1-548); details: protein: recombinant; tags: N-terminal GST; dsDNA, one strand shown
T6 sequence: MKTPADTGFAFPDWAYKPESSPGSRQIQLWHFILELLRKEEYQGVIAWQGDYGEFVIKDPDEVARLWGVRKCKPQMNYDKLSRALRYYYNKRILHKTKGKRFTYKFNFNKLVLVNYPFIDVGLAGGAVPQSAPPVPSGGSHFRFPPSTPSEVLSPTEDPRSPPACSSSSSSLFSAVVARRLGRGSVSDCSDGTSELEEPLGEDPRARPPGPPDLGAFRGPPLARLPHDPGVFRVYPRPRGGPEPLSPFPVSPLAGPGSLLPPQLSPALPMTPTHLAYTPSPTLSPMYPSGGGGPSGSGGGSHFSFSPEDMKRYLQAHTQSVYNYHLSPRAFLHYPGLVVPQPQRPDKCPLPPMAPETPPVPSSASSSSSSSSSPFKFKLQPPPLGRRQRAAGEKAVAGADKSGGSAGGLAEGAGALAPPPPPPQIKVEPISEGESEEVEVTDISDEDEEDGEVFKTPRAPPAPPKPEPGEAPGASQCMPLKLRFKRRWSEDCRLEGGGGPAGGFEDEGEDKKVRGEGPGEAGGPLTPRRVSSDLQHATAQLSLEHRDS
Procedure, shortened: as §1

[12] = molecular target: T7, ETV3L (Homo sapiens, UniProt Q6ZN32 1-361); details: protein: recombinant; tags: N-terminal GST; dsDNA, one strand shown
T7 sequence: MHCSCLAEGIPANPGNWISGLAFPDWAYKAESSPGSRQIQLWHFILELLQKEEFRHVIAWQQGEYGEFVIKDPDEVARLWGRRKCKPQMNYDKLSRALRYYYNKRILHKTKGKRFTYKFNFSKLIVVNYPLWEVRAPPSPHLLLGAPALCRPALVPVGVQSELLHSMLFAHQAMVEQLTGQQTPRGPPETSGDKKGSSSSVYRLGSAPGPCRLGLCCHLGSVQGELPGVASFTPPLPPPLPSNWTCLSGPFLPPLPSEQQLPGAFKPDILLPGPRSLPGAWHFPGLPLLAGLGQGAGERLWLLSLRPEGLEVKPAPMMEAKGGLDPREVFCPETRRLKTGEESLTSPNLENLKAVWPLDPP
Procedure, shortened: as §1

[13] = molecular target: T8, ETS2 (Homo sapiens, UniProt P15036 1-469); details: protein: recombinant; tags: N-terminal GST; dsDNA, one strand shown
T8 sequence: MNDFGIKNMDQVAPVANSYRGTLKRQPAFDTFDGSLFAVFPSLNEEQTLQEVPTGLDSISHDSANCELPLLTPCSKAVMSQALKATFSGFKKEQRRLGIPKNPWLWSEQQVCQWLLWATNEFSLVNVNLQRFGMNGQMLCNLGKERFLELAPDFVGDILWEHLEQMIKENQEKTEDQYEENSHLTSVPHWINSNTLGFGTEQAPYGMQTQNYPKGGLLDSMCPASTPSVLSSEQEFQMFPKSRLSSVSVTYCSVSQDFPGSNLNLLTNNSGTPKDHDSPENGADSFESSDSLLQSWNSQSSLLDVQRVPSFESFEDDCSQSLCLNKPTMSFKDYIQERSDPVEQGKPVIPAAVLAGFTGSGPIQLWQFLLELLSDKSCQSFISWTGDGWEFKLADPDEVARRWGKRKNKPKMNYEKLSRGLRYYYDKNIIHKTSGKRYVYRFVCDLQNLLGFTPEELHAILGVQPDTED
Procedure, shortened: as §1

[14] = molecular target: T9, SPDEF (Homo sapiens, UniProt O95238 1-335); details: protein: recombinant; tags: N-terminal GST; dsDNA, one strand shown
T9 sequence: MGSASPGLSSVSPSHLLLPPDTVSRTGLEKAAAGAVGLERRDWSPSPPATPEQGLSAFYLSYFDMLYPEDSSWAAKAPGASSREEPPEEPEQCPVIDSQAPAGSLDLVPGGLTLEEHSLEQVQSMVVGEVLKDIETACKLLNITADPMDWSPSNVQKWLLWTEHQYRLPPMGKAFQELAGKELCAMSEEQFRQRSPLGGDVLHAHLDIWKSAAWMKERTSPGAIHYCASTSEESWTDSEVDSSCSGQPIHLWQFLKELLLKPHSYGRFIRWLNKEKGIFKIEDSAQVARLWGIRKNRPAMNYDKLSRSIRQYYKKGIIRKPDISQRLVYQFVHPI
Procedure, shortened: as §1

[15] = molecular target: T10, ETV7 (Homo sapiens, UniProt Q9Y603 1-341); details: protein: recombinant; tags: N-terminal GST; dsDNA, one strand shown
T10 sequence: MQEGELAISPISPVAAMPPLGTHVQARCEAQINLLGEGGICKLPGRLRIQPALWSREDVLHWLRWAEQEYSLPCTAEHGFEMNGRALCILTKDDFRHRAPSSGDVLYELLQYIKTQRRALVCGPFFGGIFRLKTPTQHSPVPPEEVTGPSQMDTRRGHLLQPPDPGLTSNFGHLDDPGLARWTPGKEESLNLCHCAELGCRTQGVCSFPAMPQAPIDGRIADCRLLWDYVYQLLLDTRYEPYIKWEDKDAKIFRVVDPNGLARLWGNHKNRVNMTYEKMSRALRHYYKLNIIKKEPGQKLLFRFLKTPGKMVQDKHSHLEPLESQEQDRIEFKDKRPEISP
Procedure, shortened: as §1

[16] = molecular target: T11, ELF5 (Homo sapiens, UniProt Q9UKW6-2 1-255); details: protein: recombinant; tags: N-terminal GST; dsDNA, one strand shown
T11 sequence: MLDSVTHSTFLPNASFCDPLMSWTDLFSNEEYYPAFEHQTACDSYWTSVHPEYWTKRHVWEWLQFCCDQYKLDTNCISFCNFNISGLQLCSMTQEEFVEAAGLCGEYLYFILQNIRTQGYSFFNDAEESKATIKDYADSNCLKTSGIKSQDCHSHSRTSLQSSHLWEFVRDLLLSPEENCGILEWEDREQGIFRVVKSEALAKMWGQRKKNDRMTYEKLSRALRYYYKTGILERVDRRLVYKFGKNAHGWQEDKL
Procedure, shortened: as §1

[17] = molecular target: T12, ETV3 (Homo sapiens, UniProt P41162-2 1-143); details: protein: recombinant; tags: N-terminal GST; dsDNA, one strand shown
T12 sequence: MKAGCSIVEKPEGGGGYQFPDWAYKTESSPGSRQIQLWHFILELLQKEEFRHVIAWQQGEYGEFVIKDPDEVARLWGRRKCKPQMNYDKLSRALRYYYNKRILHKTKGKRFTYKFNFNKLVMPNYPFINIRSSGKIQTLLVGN
Procedure, shortened: as §1

[18] = molecular target: ETV6 (Homo sapiens, UniProt P41212 1-452); details: protein: recombinant; tags: N-terminal GST; dsDNA, one strand shown
Procedure, shortened: as §1

ETV1, sequence (P50549 whole entry): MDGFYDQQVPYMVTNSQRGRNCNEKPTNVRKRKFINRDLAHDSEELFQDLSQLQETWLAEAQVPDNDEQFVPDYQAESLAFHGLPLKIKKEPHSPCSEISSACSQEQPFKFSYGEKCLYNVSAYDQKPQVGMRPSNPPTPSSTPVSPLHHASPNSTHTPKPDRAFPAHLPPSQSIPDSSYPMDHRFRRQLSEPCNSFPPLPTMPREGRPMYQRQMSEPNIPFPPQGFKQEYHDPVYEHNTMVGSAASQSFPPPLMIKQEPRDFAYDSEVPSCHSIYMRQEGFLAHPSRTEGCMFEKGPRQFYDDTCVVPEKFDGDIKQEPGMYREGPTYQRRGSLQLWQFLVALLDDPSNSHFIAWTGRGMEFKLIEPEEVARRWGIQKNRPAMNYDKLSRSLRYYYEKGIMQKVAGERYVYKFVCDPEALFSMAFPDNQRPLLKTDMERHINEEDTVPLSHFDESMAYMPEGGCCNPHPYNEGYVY
ELF4, sequence (Q99607 whole entry): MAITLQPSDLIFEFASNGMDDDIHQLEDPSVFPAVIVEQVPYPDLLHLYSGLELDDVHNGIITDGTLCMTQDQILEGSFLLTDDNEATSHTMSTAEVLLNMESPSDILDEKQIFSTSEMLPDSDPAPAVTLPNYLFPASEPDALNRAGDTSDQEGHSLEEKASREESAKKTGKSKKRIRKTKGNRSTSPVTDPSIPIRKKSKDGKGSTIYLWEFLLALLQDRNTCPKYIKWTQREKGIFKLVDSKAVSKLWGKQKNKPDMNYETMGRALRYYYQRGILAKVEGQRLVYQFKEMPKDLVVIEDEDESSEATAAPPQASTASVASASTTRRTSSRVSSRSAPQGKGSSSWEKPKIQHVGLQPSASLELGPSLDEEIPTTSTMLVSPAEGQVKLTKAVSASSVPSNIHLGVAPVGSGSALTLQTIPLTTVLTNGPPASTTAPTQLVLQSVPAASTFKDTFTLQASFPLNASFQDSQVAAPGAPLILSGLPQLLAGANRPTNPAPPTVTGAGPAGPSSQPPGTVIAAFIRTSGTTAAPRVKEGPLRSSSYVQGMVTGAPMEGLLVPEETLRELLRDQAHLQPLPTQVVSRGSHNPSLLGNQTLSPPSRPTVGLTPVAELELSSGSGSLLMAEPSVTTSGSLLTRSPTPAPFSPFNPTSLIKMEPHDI
CRX, sequence (O43186 whole entry): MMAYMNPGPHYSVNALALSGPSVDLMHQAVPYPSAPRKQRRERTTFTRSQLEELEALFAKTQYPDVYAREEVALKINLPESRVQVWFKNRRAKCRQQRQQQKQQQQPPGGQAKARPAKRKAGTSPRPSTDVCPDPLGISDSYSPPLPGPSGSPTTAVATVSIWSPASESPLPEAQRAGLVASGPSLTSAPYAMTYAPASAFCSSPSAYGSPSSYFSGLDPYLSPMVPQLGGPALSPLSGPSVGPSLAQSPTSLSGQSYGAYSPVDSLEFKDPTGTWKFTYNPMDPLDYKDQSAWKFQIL
HSF1, sequence (Q00613 whole entry): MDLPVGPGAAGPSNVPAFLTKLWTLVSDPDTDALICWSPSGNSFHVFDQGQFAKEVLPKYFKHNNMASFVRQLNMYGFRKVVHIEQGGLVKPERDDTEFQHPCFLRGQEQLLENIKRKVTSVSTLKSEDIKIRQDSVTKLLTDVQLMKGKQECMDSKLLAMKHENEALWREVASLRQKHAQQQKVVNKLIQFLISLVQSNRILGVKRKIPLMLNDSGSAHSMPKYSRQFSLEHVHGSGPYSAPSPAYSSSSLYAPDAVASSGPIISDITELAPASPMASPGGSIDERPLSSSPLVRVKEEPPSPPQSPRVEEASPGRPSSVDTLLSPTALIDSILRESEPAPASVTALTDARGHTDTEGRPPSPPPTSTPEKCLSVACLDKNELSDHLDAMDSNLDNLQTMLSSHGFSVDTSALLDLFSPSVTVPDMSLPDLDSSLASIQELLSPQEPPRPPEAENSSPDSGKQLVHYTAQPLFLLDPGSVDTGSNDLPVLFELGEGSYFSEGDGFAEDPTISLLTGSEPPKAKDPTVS
ETV6, sequence (P41212 whole entry): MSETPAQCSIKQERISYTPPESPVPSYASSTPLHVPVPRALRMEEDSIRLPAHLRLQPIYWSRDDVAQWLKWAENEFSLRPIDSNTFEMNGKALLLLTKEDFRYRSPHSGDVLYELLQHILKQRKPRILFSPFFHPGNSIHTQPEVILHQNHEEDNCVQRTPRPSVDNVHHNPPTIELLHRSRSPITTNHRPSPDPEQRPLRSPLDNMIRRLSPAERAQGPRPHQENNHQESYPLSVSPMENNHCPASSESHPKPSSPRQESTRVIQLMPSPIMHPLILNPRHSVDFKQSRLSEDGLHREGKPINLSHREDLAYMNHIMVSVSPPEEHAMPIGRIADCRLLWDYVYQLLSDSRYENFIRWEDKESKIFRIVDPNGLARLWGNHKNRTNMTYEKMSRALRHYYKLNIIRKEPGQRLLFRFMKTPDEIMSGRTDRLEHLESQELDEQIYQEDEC
ETV5, sequence (P41161 whole entry): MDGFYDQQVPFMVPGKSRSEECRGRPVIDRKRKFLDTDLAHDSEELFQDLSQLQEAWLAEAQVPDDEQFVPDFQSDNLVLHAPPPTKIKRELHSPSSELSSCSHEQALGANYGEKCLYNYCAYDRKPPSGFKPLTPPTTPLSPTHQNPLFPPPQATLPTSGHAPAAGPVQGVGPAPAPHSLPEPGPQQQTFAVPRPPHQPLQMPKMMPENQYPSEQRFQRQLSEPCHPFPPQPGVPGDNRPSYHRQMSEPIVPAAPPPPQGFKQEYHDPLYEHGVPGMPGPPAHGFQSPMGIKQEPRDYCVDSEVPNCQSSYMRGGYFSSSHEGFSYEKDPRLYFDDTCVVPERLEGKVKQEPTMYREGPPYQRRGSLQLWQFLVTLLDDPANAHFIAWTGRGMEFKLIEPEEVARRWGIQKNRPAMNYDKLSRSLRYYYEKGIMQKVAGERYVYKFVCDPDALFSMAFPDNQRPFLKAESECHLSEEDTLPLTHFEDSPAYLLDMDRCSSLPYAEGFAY

CCTGAT
binding signal [1]: 1.32 fold enrichment (6-mer frequency, TF over GST control)
binding signal [2]: 1.49 fold enrichment (6-mer frequency, TF over GST control)
binding signal [3]: 1.32 fold enrichment (6-mer frequency, TF over GST control)
binding signal [4]: 1.42 fold enrichment (6-mer frequency, TF over GST control)
binding signal [5]: 1.59 fold enrichment (6-mer frequency, TF over GST control)
binding signal [6]: 1.5 fold enrichment (6-mer frequency, TF over GST control)
binding signal [7]: 1.55 fold enrichment (6-mer frequency, TF over GST control)
binding signal [8]: 1.34 fold enrichment (6-mer frequency, TF over GST control)
binding signal [9]: 1.44 fold enrichment (6-mer frequency, TF over GST control)
binding signal [10]: 1.46 fold enrichment (6-mer frequency, TF over GST control)
binding signal [11]: 1.5 fold enrichment (6-mer frequency, TF over GST control)
binding signal [12]: 1.36 fold enrichment (6-mer frequency, TF over GST control)
binding signal [13]: 1.46 fold enrichment (6-mer frequency, TF over GST control)
binding signal [14]: 1.59 fold enrichment (6-mer frequency, TF over GST control)
binding signal [15]: 1.29 fold enrichment (6-mer frequency, TF over GST control)
binding signal [16]: 1.64 fold enrichment (6-mer frequency, TF over GST control)
binding signal [17]: 1.43 fold enrichment (6-mer frequency, TF over GST control)
binding signal [18]: 1.41 fold enrichment (6-mer frequency, TF over GST control)
